15 compounds from PubChem BioAssay can be followed below.

Structures are written as SMILES. For part of these data: Measured potencies and affinities stand elsewhere. Active and inactive are the calls of the source.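 How the source made its calls, unless noted: active means calcium signal cut by more than 3 SD below the full-agonist control yet still positive, in both repeats and the earlier primary screen; inactive means the rest.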

For assay [1], the system named is TRPC4 beta (transient receptor potential cation channel C4), mouse. Briefly: activators of mouse TRPC4 channel, confirmation, cell-based, Fluo4 calcium, HEK293 TRPC4beta/mu-opioid, duplicates, 10 µM (AID 2426;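 active means fluorescence ratio normalized to control raised more than 50% in primary screen plus both repeat runs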;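 on activation: percent rise of integrated ratio over buffer wells lacking compound which define 0%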). To be noted: Fluo4 calcium fluorescence, at 10 µM; active compounds read high.
Assay [2] deals with transient receptor potential cation channel C4 beta (TRPC4), mouse. Kind of assay: activators of mouse TRPC4 channel, confirmation, cell-based, second round, Fluo4, HEK293 TRPC4beta/mu-opioid, 1 µM (AID 2461;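 active means primary screen active and over 50% activation in each of two duplicate runs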). The conditions noted are these: Fluo4 calcium fluorescence, at 1 µM; active compounds read high.
For assay [3], the system named is TRPC4 (transient receptor potential cation channel C4 beta), mouse. Kind of assay: positive allosteric modulators of mouse TRPC4, confirmation, cell-based, second round, Fluo-4, HEK293 TRPC4beta/mu-opioid, 1 µM (AID 2554;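 active means primary screen hit whose fluorescence ratio, in both repeats, exceeds the weak agonist control mean by 3 SD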). To be noted: DAMGO EC20, Fluo-4 calcium flux, at 1 µM; active compounds read high.
For assay [4], the system named is TRPC4 beta (transient receptor potential cation channel C4), mouse. Kind of assay: positive allosteric modulators of mouse TRPC4, confirmation, cell-based, Fluo-4, HEK293 TRPC4beta/mu-opioid (AID 2555;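 active means primary screen hit whose calcium fluorescence ratio, in both repeats, exceeds the weak agonist control mean by 3 SD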). To be noted: DAMGO EC20, Fluo-4 calcium flux, at 10 µM; active compounds read high.
For assay [5], the target named is Short transient receptor potential channel 4 (Mus musculus) (UniProt Q9QUQ5). Kind of assay: inhibitors of mouse TRPC4 channel, confirmation, cell-based, Fluo4, HEK293 TRPC4beta/mu-opioid (AID 2636). To be noted: DAMGO, Fluo4 calcium flux, at 10 µM; active compounds read high.
Short transient receptor potential channel 4 (Mus musculus), sequence (Q9QUQ5 whole entry, looked up): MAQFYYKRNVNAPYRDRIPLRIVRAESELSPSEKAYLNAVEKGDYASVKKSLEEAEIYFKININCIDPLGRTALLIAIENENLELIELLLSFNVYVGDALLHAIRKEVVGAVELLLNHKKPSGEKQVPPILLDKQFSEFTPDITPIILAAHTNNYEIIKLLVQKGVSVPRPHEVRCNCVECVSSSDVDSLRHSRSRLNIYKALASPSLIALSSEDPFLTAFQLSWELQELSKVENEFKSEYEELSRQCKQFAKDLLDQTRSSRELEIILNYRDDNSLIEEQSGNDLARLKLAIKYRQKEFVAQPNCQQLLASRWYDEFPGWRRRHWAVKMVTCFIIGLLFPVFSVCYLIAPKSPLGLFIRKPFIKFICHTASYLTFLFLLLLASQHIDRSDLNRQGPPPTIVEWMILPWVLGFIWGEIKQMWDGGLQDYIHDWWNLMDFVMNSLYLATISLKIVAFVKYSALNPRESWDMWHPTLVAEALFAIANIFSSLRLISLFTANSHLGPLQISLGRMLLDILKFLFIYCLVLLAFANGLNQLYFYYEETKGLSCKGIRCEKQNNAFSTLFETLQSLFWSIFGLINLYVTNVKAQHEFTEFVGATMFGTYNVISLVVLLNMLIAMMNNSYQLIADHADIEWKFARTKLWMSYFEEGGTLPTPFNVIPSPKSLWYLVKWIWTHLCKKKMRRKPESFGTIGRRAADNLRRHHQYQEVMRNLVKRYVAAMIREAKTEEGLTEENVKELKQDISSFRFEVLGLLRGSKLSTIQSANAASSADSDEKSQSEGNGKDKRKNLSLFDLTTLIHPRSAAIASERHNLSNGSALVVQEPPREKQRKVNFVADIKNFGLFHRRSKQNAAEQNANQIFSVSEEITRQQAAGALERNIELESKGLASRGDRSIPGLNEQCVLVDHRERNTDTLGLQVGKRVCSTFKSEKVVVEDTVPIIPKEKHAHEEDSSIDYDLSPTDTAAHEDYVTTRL
For assay [6] the target is unchanged. Briefly: inhibitors of mouse TRPC4 channel, confirmation, cell-based, second round, Fluo4, HEK293 TRPC4beta/mu-opioid, 1 µM (AID 2637;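 active means calcium signal ratio cut to more than 3 SD under the fully stimulated control mean yet still positive, in both repeats and the primary screen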). To be noted: Fluo4 calcium flux, DAMGO, at 1 µM; active compounds read high.
Assay [7] has the same target. Briefly: mouse TRPC4 channel activators, dose response, cell-based, HEK293 TRPC4/mu-opioid, Fluo-4 calcium (AID 434937;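 active means primary screen activator hit with a dose response curve and TRPC4 channel activation at any tested dose; inactive means no activation, no dose response, or not a primary hit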).
For assay [8] the target is unchanged. Kind of assay: TRPC4 positive allosteric modulators, dose response, cell-based, HEK293 TRPC4/mu-opioid, Fluo-4 calcium, EC20 DAMGO (AID 434941;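 active means earlier screen potentiator hit that boosts the TRPC4 ion channel at some dose, with a dose response; inactive means no potentiation, no dose response, or not a prior hit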;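 further: calcium entry triggered by an EC20 dose of DAMGO at the co-expressed mu-opioid receptor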).
The target is the same in assay [9]. Kind of assay: mouse TRPC4 channel inhibitors, dose response, cell-based, HEK293 TRPC4/mu-opioid, Fluo-4 calcium (AID 434942;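 active means primary screen inhibitor hit that blocks the TRPC4 channel at some tested dose, yielding a dose curve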).
The target of assay [10] is Short transient receptor potential channel 6 (Mus musculus) (UniProt Q61143). Briefly: inhibition of mouse TRPC6 channel, confirmation, selectivity assay for TRPC4 inhibitor project, cell-based, HEK293, membrane potential dye, duplicate (AID 434948;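 active means active in primary screen and both duplicates, each dropping signal beyond three positive-control SD with fluorescence still positive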). The conditions noted are these: HEK293 TRPC6, membrane potential dye fluorescence, at 10 µM, stimulated with maximal-effect acetylcholine; active compounds read high.
Short transient receptor potential channel 6 (Mus musculus), sequence (Q61143 whole entry, looked up): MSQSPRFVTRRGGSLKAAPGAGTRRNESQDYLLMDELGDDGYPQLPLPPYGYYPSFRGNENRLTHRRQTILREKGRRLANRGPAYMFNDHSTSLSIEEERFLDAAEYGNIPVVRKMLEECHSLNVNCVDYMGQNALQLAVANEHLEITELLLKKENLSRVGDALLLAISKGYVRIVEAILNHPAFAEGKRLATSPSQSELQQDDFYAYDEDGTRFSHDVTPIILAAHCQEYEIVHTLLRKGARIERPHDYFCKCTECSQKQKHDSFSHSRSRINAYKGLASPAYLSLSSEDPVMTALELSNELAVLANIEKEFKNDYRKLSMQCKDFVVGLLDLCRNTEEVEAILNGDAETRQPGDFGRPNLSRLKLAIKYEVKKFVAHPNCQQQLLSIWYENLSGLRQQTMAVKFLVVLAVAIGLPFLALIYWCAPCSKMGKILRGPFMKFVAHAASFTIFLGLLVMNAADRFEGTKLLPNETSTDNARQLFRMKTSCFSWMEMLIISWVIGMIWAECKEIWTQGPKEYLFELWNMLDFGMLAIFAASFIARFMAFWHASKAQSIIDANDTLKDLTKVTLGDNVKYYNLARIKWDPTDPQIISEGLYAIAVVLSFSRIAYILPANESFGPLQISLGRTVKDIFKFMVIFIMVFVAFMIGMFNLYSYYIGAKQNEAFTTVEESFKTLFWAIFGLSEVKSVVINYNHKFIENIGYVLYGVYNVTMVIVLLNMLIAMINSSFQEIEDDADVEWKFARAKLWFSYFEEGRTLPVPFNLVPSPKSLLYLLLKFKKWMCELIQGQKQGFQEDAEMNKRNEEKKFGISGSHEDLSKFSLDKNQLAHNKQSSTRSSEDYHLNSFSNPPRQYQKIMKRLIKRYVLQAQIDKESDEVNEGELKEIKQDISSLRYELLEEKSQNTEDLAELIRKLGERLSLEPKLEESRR

Assay [11] has the same target. Briefly: activation of mouse TRPC6 channel, confirmation, selectivity assay for TRPC4 activator project, cell-based, HEK293, membrane potential dye, duplicate (AID 434950;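 active means membrane potential signal rise above negative control mean plus 3 SD in both duplicates, also active in the earlier TRPC4 screen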). The conditions noted are these: HEK293 TRPC6, membrane potential fluorescence, at 10 µM; active compounds read high.
The target is the same in assay [12]. Briefly: TRPC6 potentiation by TRPC4 potentiator hits, confirmation, selectivity assay for TRPC4 potentiator project, HEK293 cells, membrane potential dye, duplicate (AID 434952;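 active means compound raising the membrane signal above positive-control mean plus 3 SD in both repeats, and a primary screen hit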). To be noted: HEK293 TRPC6, membrane potential dye fluorescence, at 10 µM, maximal acetylcholine added after compound; active compounds read high.
Assay [13] addresses Short transient receptor potential channel 4 (Mus musculus) (UniProt Q9QUQ5). Briefly: calcium flux activators in TRPC4/5HT1a cells, counter-screen for TRPC4 activator project, cell-based, second counter screen, HEK293 TRPC4/5HT1a, Fluo-4 (AID 434977;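 active means calcium signal rise above buffer-control mean plus 5 SD in both duplicates, and also a hit in the primary screen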). To be noted: Fluo-4 calcium flux, at 10 µM; active compounds read high.
Assay [14] in a line: calcium flux inhibitors in TRPC4/5HT1a cells, confirmation, counter-screen for TRPC4 inhibitor project, cell-based, second counter screen, HEK293 TRPC4/5HT1a, Fluo-4 (AID 434978;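 active means primary screen active whose calcium signal fell more than 3 SD beyond the full-serotonin control mean in both duplicate plates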;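 further: serotonin given first at submaximal then at maximal dose after compound preincubation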). To be noted: Fluo-4 calcium flux, at 10 µM, serotonin added to trigger calcium flux; active compounds read high.
Assay [15] deals with TRPC4 (mouse), co-expressed with 5HT1a in HEK293. Briefly: calcium flux potentiators in TRPC4/5HT1a cells, confirmation, counter-screen for TRPC4 potentiator project, cell-based, second counter screen, HEK293 TRPC4/5HT1a, Fluo-4 (AID 434979;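 active means signal rise over 3 SD above mean of control wells given weak agonist, in both repeats and first screen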). The conditions noted are these: Fluo-4 calcium flux, at 10 µM, serotonin added at its EC20 dose; active compounds read high.
A short description of assay [16]: calcium flux activation in mu-opioid HEK293 cells, confirmation, counter-screen for TRPC4 activator project, cell-based, HEK293 mu-opioid receptor line (AID 449723;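 active means hit in primary screen, with calcium signal over 5 SD above buffer well mean in both duplicates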;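 further: counter screen cells carry the mu-opioid receptor alone and lack TRPC4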). The conditions noted are these: Fluo-4 calcium fluorescence, at 10 µM; active compounds read high.
A short description of assay [17]: calcium flux enhancement in mu-opioid HEK293 cells, confirmation, counter-screen for TRPC4 allosteric potentiator project, cell-based, HEK293 mu-opioid receptor line (AID 449724;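 active means calcium signal rise more than 3 SD above the low-dose agonist control mean, in both duplicate plates and the primary screen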;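 further: HEK293 cells carrying mu-opioid receptor only with no TRPC4 channel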). To be noted: Fluo-4 calcium flux, at 10 µM, compound added before EC20 DAMGO stimulus; active compounds read high.

Consider `CN(C)CCCNc1c2c(nc3cc(-c4cccc(F)c4)nn13)CCC2`, for which the activation in assay [1] is 81% (active). Further, the result in assay [2], in [3], in assay [4], in [5], in assay [6] and in assay [7] was inactive. Also, the result in assay [8], in [9], in assay [10], in [11], in assay [12] and in assay [13] was inactive. In addition, the result in [14], in assay [15], in assay [16] and in assay [17] was inactive.

In the case of `COC(=O)CSc1nnc(CNS(=O)(=O)c2ccc(Br)cc2)n1C`, the outcome in [1], in assay [2], in assay [3], in assay [4], in [5] and in assay [6] was inactive. In addition, the outcome in assay [7], in assay [8], in [9], in [10], in assay [11] and in assay [12] was inactive. Besides, the outcome in assay [13], in assay [14], in [15], in assay [16] and in [17] was inactive.

In the case of `CN1CCN(CCCNC(=O)CN2C(=O)COc3ccccc32)CC1`, the outcome in [1], in assay [2], in assay [3], in [4], in assay [6] and in [7] was inactive. In addition, the result in [8], in assay [9], in assay [10], in assay [11], in [12] and in assay [13] was inactive. Also, the result in [14], in assay [15], in [16] and in [17] was inactive. The inhibition in assay [5] is 77% (active).

In the case of `CSc1nnc(Cc2sc(-c3ccccc3)nc2-c2ccccc2)o1`, the outcome in assay [1], in assay [2], in [3], in assay [4], in [5] and in [6] was inactive. Further, the result in assay [7], in assay [8], in assay [9], in assay [10], in assay [11] and in [12] was inactive. Moreover, the result in [13], in assay [14], in assay [16] and in assay [17] was inactive. Besides, in assay [15], the potentiation was 23.3% (active).

As for `O=C(COC(=O)c1cc2c(s1)CCCCC2)NC1CCS(=O)(=O)C1` (stereo not given), the outcome in [1], in assay [2], in assay [3], in assay [4], in [5] and in [6] was inactive. For the same compound, the outcome in assay [7], in assay [8], in assay [9], in [10], in [11] and in [12] was inactive. Moreover, the result in assay [13], in assay [14], in assay [15], in [16] and in assay [17] was inactive.

For `CC(OC(=O)Cn1cnc2c1c(=O)n(C)c(=O)n2C)C(=O)Nc1ccc(Cl)cc1` (stereo not given), the outcome in assay [1], in assay [2], in [3], in assay [4], in assay [5] and in assay [6] was inactive. Further, the result in [7], in [8], in assay [9], in assay [10], in assay [11] and in assay [12] was inactive. The outcome in assay [13], in assay [14], in [15], in assay [16] and in assay [17] was inactive.

`CN(C)S(=O)(=O)c1ccc(Cl)c(C(=O)NC2CCN(Cc3ccccc3)C2)c1` (stereo not given): the result in [1], in assay [2], in assay [3], in assay [4], in assay [5] and in [6] was inactive. The outcome in assay [7], in [8], in [9], in assay [10], in [11] and in [12] was inactive. Further, the outcome in assay [13], in assay [14], in [16] and in [17] was inactive. Also, in assay [15], the potentiation is 15.3% (active).

As for `Cc1[nH]n2c(=O)c3c(nc2c1-c1ccccc1)CCC3`, the outcome in assay [1], in assay [2], in assay [3], in assay [4], in [6] and in [7] was inactive. The result in [8], in assay [9], in assay [10], in assay [11], in [12] and in assay [13] was inactive. Moreover, the outcome in [14], in [15], in [16] and in [17] was inactive. The inhibition in assay [5] was 76% (active).

In the case of `O=C(Nc1ccc(Cl)c(Cl)c1)N(CCCN1CCOCC1)Cc1cccs1`, the result in assay [1], in assay [2], in assay [3], in assay [4], in assay [5] and in assay [6] was inactive. Besides, the outcome in [7], in assay [8], in [9], in [10], in [11] and in [12] was inactive. Besides, the result in assay [13], in [14], in assay [15], in assay [16] and in [17] was inactive.

Regarding `CC(=O)Oc1ccc(NC(=O)CCC2CCCCC2)c(C(=O)O)c1`, the outcome in [1], in assay [2], in assay [3], in assay [4], in assay [6] and in assay [7] was inactive. In addition, the result in [8], in [9], in assay [10], in [11], in [12] and in [13] was inactive. Moreover, the result in assay [14], in [15], in [16] and in assay [17] was inactive. The inhibition in [5] is 68% (active).

With `Cc1oc(-c2ccc(Cl)cc2)nc1CS(=O)CC(=O)NCCCN(C)C1CCCCC1` (stereo not given), the outcome in [1], in assay [2], in assay [3], in [4], in [5] and in assay [6] was inactive. In addition, the outcome in assay [7], in assay [8], in [9], in [10], in [11] and in assay [12] was inactive. Also, the outcome in assay [13], in assay [14], in [15], in assay [16] and in assay [17] was inactive.

As for `O=C(Cc1cn(Cc2cccc(Cl)c2)c2ccccc12)N1CCCC1`, the result in assay [1], in assay [2], in [3], in [5], in assay [6] and in assay [7] was inactive. Further, the result in [8], in assay [9], in [10], in [11], in assay [12] and in assay [13] was inactive. Also, the result in assay [14], in assay [16] and in assay [17] was inactive. The potentiation in assay [4] was 10% (active); in [15], 29.2% (active).

Take `CCOc1ccc(CN2CCCC(CNC(=O)c3ccc(F)cc3)C2)cc1CO` (stereo not given): the outcome in assay [1], in assay [2], in assay [3], in [4], in assay [5] and in [6] was inactive. Moreover, the outcome in assay [7], in [8], in assay [9], in assay [10], in assay [11] and in assay [12] was inactive. The outcome in [13], in [14], in assay [15], in assay [16] and in assay [17] was inactive.

`COc1cc2cc(C)c(SCC(=O)N3CCN(C(=O)c4ccco4)CC3)nc2cc1OC`: the outcome in [1], in [2], in [3], in assay [4], in assay [5] and in assay [6] was inactive. The outcome in assay [7], in [8], in assay [9], in [10], in assay [11] and in assay [12] was inactive. Moreover, the result in assay [13], in assay [14], in assay [15], in assay [16] and in assay [17] was inactive.

Take `CC(=O)OCC1O[C@@H](O[C@@H]2C[C@H]3C(C)(C)[C@H](OC(C)=O)CC[C@]3(C)[C@H]3CC[C@]45C[C@]4(CC[C@H]5[C@@H](C)C[C@@H](O)[C@H](O)C(C)(C)O)[C@@]32C)[C@H](O)[C@@H](O)[C@@H]1O` (stereo not given in full): the activation was 173% (active) in assay [1] and 28.8% (active) in assay [16]. For the same compound, the result in assay [2], in assay [3], in assay [4], in assay [5], in assay [6] and in assay [7] was inactive. In addition, the outcome in [8], in [9], in [10], in assay [11], in assay [12] and in assay [13] was inactive. The result in assay [14], in assay [15] and in assay [17] was inactive.
